An excerpt weighted towards active compounds, which were near 2% of everything screened.
S1P4 antagonist: human S1P4 receptor antagonism. O95977. S1P4-expressing cells, antagonist mode, reporter read-out. inhibition, % at 4.98 µM. 220,000 compounds, 0.26% hits. AID 1510; in the data active = inhibition above about 29%;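 note: 0% = wells stimulated with agonist and 100% = vehicle wells without agonist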
EP2 mod: modulators of human EP2 prostaglandin E2 receptor; P43116; EP2-expressing cells, cAMP HTRF FRET, PGE2 co-stimulation; induction, % at 25 µM; 260,000 compounds, 0.83% hits;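 active = compounds whose cAMP rise, as percent of the full-agonist control response, exceeds 60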;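 note: rat C6 glioma line stably carrying human EP2 under a CMV promoter; the protocol text gives 20 µM as final concentration; 100% = response of wells given 1 µM PGE2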
S1P3 antag-1: blocks the human S1P3 receptor; Q99500; CHO S1P3 NFAT-BLA reporter, FRET fluorescence, antagonist mode; inhibition, % at 4.98 µM; 170,000 compounds, 0.27% hits; AID 485;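 active = inhibition above the plate cutoff, the mean inhibition of test wells on that plate plus 3 SD, cut at about 28% in these data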;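 note: cells challenged with S1P at its EC80 of 0.8 µM; blue over green emission ratio from cleaved BLA substrate after 4 h stimulation; 0% = S1P-stimulated wells and 100% = unstimulated DMSO-only wells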
Target sequence (Q99500 whole entry, looked up): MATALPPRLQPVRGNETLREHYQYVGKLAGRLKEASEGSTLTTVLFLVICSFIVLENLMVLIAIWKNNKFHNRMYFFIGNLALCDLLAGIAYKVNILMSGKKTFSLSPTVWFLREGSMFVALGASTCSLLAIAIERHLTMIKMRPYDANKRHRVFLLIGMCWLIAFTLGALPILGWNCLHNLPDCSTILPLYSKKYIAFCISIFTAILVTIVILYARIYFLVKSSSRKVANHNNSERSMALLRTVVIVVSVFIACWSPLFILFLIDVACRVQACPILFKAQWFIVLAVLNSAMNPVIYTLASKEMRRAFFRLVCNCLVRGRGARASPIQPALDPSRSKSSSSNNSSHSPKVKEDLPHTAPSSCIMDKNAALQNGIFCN
EP2 antag: inhibitors of human EP2 prostaglandin E2 receptor; P43116; C6 glioma cells expressing human EP2, cAMP TR-FRET; cells stimulated with saturating PGE2; inhibition, % at 25 µM; 260,000 compounds, 0.52% hits; AID 1422;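 active = percent inhibition above 40 after rounding to a whole number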;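 note: rat C6 glioma host cells with rolipram phosphodiesterase inhibitor present; the protocol text gives 20 µM as final concentration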
S1P4 ag: agonists of human S1P4 receptor | AID 1509 | activation, % at 4.98 µM | 220,000 compounds, 0.35% hits | S1P4-expressing cell line, agonist reporter assay | O95977; in the data active = activation above about 11%;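 note: 0% = DMSO vehicle and 100% = reference agonist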
S1P3 antag-2: human S1P3 receptor antagonism, confirmation; 240 compounds, 30% hits; shares compounds with S1P3 antag-1; CHO S1P3 NFAT-BLA reporter, FRET, antagonist mode; inhibition, % at 4.98 µM;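 active = inhibition above the hit threshold that was computed for the earlier primary screen, cut at about 30% in these data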;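 note: 0% = S1P-stimulated wells and 100% = unstimulated DMSO-only wells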
Starred values were filed as active, the others as inactive; / = not tested or not shown.

SMILES	S1P4 antagonist	EP2 mod	S1P3 antag-1	EP2 antag	S1P4 ag	S1P3 antag-2
COc1ccc2[nH]c(=O)c(CN(CCCO)C(=S)Nc3cc(C)ccc3C)cc2c1	/	-11	/	8	/	/
CC(=O)Nc1ccc2sc(C)nc2c1	-9	8	4	13	0	/
COc1cnc(-c2ccccn2)nc1NC(C)C	-4	10	29*	6	1	19
CCOC(=O)/C=C/C(=O)Nc1cccc([N+](=O)[O-])c1	-11	-1	-7	131*	0	/
c1ccc2c(c1)OCC(CNc1ncnc3sccc13)O2 (centres undefined)	-14	-3	43*	6	-1	26
Cn1nc(-c2ccccn2)nc2c(=O)n(C)c(=O)nc1-2	104*	-10	81*	12	1	90*
CCc1cc2ccccc2nc1SCC(=O)Nc1ccccc1	/	45	/	12	/	/
CC(=O)N(c1nc(CCl)cs1)c1ccc(C)cc1C	-10	62*	2	10	1	/
O=C(CNc1n[nH]c(=O)[nH]c1=O)N/N=C/c1cccnc1	-6	3	39*	12	0	-12
COc1ccc2cc(CN(Cc3ccco3)S(=O)(=O)c3ccc(C(C)(C)C)cc3)c(=O)[nH]c2c1	/	2	/	13	/	/
Cc1cc(C(=O)N2CCN(Cc3ccco3)C[C@@H]2C(C)C)c(C)[nH]1	/	-70	/	/	/	/
C=CC[n+]1cccc2c3ccccc3ccc21	/	20	/	9	/	/
O=C(CSc1ncc(-c2ccccc2)[nH]1)Nc1nccs1	/	-62	/	12	/	/
C[C@H]1CC(C)(C)C[C@@](OCCN2CCCCC2)(c2ccccc2)C1	/	7	/	53*	/	/
CCCn1nnc(NC(=O)c2c(OC)cccc2OC)n1	/	-29	/	2	/	/
COc1ccc(CCNc2ncnc3sccc23)cc1OC	-13	-69	49*	3	1	23
COc1ccc(OC)c(-c2csc(N(C)C(=O)c3cc(OC)c(OC)c(OC)c3)n2)c1	/	-13	/	4	/	/
C(=N\Nc1nc2ccccc2[nH]1)/c1ccccc1	21	-19	5	10	1	/
O=C(Nc1ccc(Cl)cc1)Nc1cccc2nsnc12	0	-4	29*	6	-1	16
COc1ccccc1NC(=O)Nc1cc(C)ccn1	/	-32	/	8	/	/
CC(=O)c1c(C)[nH]c(C(=O)NC(C)c2ccccc2)c1C (centres undefined)	-5	-8	38*	7	-3	-11
CCCCCCCCCn1ccc(=N)cc1	-7	-19	30*	5	2	3
CC(C)OC(=O)Cn1nc2c3ccccc3nc(C3CC3)n2c1=O	/	-23	/	8	/	/
C=C/C=C(\C=C/C)C1(C(=O)Nc2nnc(C)s2)CCOCC1	/	-5	/	14	/	/
COCCNC(=O)CN(CC1CCCO1)C(=O)CCC(=O)Nc1ccccn1 (centres undefined)	6	27	-9	13	-1	/
SMILES	S1P4 antagonist	EP2 mod	S1P3 antag-1	EP2 antag	S1P4 ag	S1P3 antag-2
COc1ccc2nc(CN3CCC(O)(c4ccccc4F)CC3)ccc2c1	/	-91	/	8	/	/
COc1ccc(NS(=O)(=O)c2cccc(NC(=O)c3ccc(Cl)nc3)c2)cc1	12	-61	33*	4	-1	11
c1ccc(CCNc2ncnc3ccccc23)cc1	-20	-56	44*	10	5	33*
O=[N+]([O-])c1ccc(/C=C/C2=NN(c3ccccc3)C(c3ccco3)C2)o1 (centres undefined)	-11	8	38*	13	1	9
COC(=O)Nc1sc(C(=O)N(C)C)c(C)c1C(=O)OC	-9	-8	/	11	1	/
CCOC(=O)C1=C(c2ccccc2)Nc2ncnn2C1c1ccc(OC)c(OC)c1 (centres undefined)	/	32	/	4	/	/
Cc1cccc(C2(c3cccc(C)c3)CC2C(=O)Nc2ccc([N+](=O)[O-])cc2O)c1 (centres undefined)	-1	61*	76*	8	1	73*
O=C(/C=C/c1ccco1)N/C(=C\c1ccc2c(c1)OCO2)C(=O)N1CCCCCC1	/	-4	/	11	/	/
CN(C)/C=C/C(=C\C(=O)C(F)(F)F)Nc1ccc(C(F)(F)F)cc1	-13	17	45*	4	1	-6
CCOc1ccccc1N(CC(=O)N1CCN(c2ccccc2F)CC1)S(C)(=O)=O	/	11	/	5	/	/
O=C(Nc1ccc(Br)cc1)C(c1ccccc1)c1ccccc1	1	13	57*	11	-1	69*
Cc1cc(C)nc(SCC(=O)Nc2ccnc3ccccc23)n1	-11	-13	30*	6	-1	8
N#CCSc1nc(-c2ccccc2)c2cc(Cl)ccc2n1	-5	60	21	7	2	/
Cc1ccc(Nc2nc(-c3cccnc3)nc3ccccc23)cc1	-4	-11	35*	36	1	14
O=C(OCc1cnc(Cl)s1)c1ccccc1Cl	1	17	/	9	1	/
C/C(=N\Nc1ccc([N+](=O)[O-])cc1)c1ccc(O)cc1	23	-84	34*	19	0	27
COc1ccc2cc3cc(C(=O)NCc4cccnc4)oc3nc2c1	-8	-32	30*	10	-1	-3
CCOC(=O)c1c(C)n(C(C)C)c2ccc(OCC(N)=O)cc12	/	-11	/	15	/	/
COc1ccc(C(=O)NC(Nc2ccc(C)cc2)C(Cl)(Cl)Cl)cc1 (centres undefined)	-20	-69	44*	26	-1	58*
COc1cc(/C=C2\SC(=O)N(c3ccc(O)cc3)C2=O)cc(OC)c1OC	-19	31	31*	17	3	-1
COc1ccc(N=C2S/C(=C\c3ccc(OCC(=O)O)cc3)C(=O)N2CCc2c[nH]c3ccccc23)cc1	-20	22	-17	-1	0	/
CSc1nc(-c2cccs2)c(C#N)c(=O)[nH]1	8	59	-11	14	-3	/
CCCn1c(=O)c(C(=O)NCCCl)c(O)c2ccccc21	/	37	/	8	/	/
O=C(CNc1n[nH]c(=O)[nH]c1=O)N/N=C/c1ccccc1	-2	-15	-9	5	1	/
COc1cc(Cn2c(-c3nonc3N)nc3ccccc32)ccc1C	-12	24	6	17	-3	/
COc1ccc(C(=O)Oc2ccc(Cl)c3cccnc23)cc1	/	-56	/	12	/	/
CCOC(=O)C1CCCN(S(=O)(=O)c2ccc(S(=O)(=O)N(CC)CC)cc2)C1 (centres undefined)	12	-30	48*	11	0	22

Bioassay records as filed in PubChem.
